PubChem BioAssay (EPA / NIEHS)
“And” between values parts separate entries of the source, which are not always exact repeats. Equal values may be shown once. Where a structure was tested more than once in an assay, its records may differ in their call. The source made the active and inactive calls. How the source made its calls: active means hit-call score of the fitted dose curve at least 0.9, where 1 is the maximum; inactive means score below 0.9.

Key:
[1] = APR_HepG2_P-H2AX_72hr: Apredica 72-hour HepG2 Assay for H2AX Phosphorylation (AID 2282916); settings: imaging, actives raise or lower the signal;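 further: phospho-histone H2A.x immunostain intensity per cell marking DNA damage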
Method in brief: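 Readout: phospho-H2A.x immunofluorescence (FITC secondary) plus Hoechst nuclear stain, high-content imaging at 20x, six fields/well. HepG2, 72 hr compound exposure, 0.39–200 uM, final DMSO 0.5% v/v. Gain or loss fitted relative to DMSO baseline.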

[2] = APR_HepG2_MitoMembPot_72hr: Apredica 72-hour HepG2 Assay for Mitochondrial Membrane Potential (AID 2282917); settings: imaging, actives raise or lower the signal
Method in brief: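 HepG2 cells dosed 72 hr with compound at 0.39–200 uM in duplicate, 0.5% v/v DMSO final. Mitochondria stained with 250 nM MitoTracker Red CMXRos for 30 min before formaldehyde fixation, imaged by high-content fluorescence; bidirectional fit versus DMSO.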

[3] = APR_HepG2_MitoticArrest_72hr: Apredica 72-hour HepG2 Assay for Mitotic Arrest (AID 2282918); settings: high-content imaging, actives raise or lower the signal
Method in brief: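 Using high-content imaging of fixed HepG2 cells, phospho-histone H3 signal was measured following a 72 hr incubation with ten-point compound dilutions up to 200 uM. DMSO served as the negative control and baseline for bidirectional curve fitting.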

[4] = APR_HepG2_MicrotubuleCSK_72hr: Apredica 72-hour HepG2 Assay for Microtubule CSK Stabilty (AID 2282919); settings: HepG2 microtubule cytoskeleton, high-content imaging, actives raise or lower the signal
Method in brief: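 HepG2, 72 hr cmpd exposure, 0.39–200 uM (10 pts, duplicate), 0.5% DMSO. 3.7% formaldehyde fix, 0.5% Triton perm, anti-alpha-tubulin/Cy5 plus Hoechst. HCS fluorescence intensity; bidirectional fit vs DMSO baseline; taxol as positive control.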

[5] = APR_HepG2_P-H2AX_24hr: Apredica 24-hour HepG2 Assay for H2AX Phosphorylation (AID 2282920); settings: high-content imaging, actives raise or lower the signal
Method in brief: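 Human HepG2 liver cells, treated 24 hr with test chemicals (0.39–200 uM, final DMSO 0.5% v/v), are fixed and co-stained for phospho-H2A.x and c-Jun with Hoechst. Imaged intensity is fitted in both directions against DMSO controls.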

[6] = APR_HepG2_StressKinase_72hr: Apredica 72-hour HepG2 Assay for Stress Kinase (AID 2282921); settings: HepG2 stress kinase (phospho-c-Jun) imaging, actives raise or lower the signal
Method in brief: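 Phospho-c-Jun immunofluorescence measured by high-content imaging at 20x, six fields per well; bidirectional curve fitting against DMSO as baseline. Dosing: 0.39–200 uM, 72 h, 0.5% DMSO final.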

[7] = APR_HepG2_StressKinase_24hr: Apredica 24-hour HepG2 Assay for Stress Kinase (AID 2282922); settings: HepG2 stress kinase (phospho-c-Jun) imaging, actives raise or lower the signal
Method in brief: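 Read-out: phospho-c-Jun immunofluorescence (Cy3 secondary) quantified by high-content imaging at 20x, nuclei defined by Hoechst 33342. Human HepG2 liver cells dosed 24 hr, 0.39–200 uM, DMSO 0.5% v/v; gain or loss of signal fitted relative to DMSO.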

[8] = APR_HepG2_p53Act_72hr: Apredica 72-hour HepG2 Assay for p53 Activation (AID 2282923); settings: high-content imaging, actives raise or lower the signal;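 further: average cellular p53 protein immunofluorescence intensity in HepG2 cells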
Method in brief: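 Readout: p53 immunofluorescence quantified by automated high-content imaging at 20x, six fields per well, nuclei located via Hoechst. Dosing ran 72 hr over ten concentrations from 0.39 to 200 uM; bidirectional curve fitting against DMSO baseline.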

[9] = APR_HepG2_MitoMass_72hr: Apredica 72-hour HepG2 Assay for Mitochondrial Mass (AID 2282924); settings: high-content imaging, actives raise or lower the signal;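 further: MitoTracker Red CMXRos stain intensity per cell imaged as mitochondrial mass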
Method in brief: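 Read-out: MitoTracker Red fluorescence intensity from automated imaging (20x, six fields per well) in human HepG2 liver cells. Dosing ran 72 hr, 0.39–200 uM, 0.5% DMSO; bidirectional curve fitting versus DMSO baseline.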

[10] = target: CCAAT/enhancer-binding protein beta (Homo sapiens) (UniProt P17676); experiment: ATG_C_EBP_CIS: Attagene CIS-FACTORIAL HepG2 Assay for human CCAAT/Enhancer Binding Protein (C/EBP) beta (AID 2282927); settings: HepG2 Attagene cis-factorial transcription factor reporter; actives raise or lower the signal
Sequence of CCAAT/enhancer-binding protein beta (Homo sapiens) (P17676 whole entry, looked up): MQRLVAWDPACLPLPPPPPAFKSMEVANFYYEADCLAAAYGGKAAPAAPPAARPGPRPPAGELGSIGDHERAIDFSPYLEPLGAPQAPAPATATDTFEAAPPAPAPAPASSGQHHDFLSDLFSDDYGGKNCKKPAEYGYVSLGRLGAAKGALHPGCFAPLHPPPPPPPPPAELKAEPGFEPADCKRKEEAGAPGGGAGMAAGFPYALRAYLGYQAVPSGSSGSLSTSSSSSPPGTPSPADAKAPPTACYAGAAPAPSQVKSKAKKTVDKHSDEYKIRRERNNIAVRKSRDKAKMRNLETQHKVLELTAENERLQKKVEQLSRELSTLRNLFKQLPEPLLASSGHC
Method in brief: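 Transiently transfected HepG2 (MRTU library, endogenous TF-driven promoters); 24 h dosing; total RNA → oligo(dT) RT → PCR → 6-FAM primer extension → HpaI digest → CE; fit bidirectionally vs DMSO.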

[11] = ATG_CMV_CIS: Attagene CIS-FACTORIAL HepG2 Assay for human CMV (Internal Marker) (AID 2282928); settings: HepG2 CMV promoter reporter, transcription factor profiling; actives raise or lower the signal;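 further: endpoint acts as a background internal control marker rather than a target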
Method in brief: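 Bidirectional fits against DMSO are applied to reporter mRNA, read by RT-PCR with capillary electrophoresis, from HepG2 cells exposed 24 h. The endpoint serves as an internal CMV background marker within the cis-factorial reporter panel.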

[12] = ATG_DR4_LXR_CIS: Attagene CIS-FACTORIAL HepG2 Assay for human Liver X Receptor (LXR), DR4 submotif (AID 2282929); settings: HepG2 Attagene DR4 cis-reporter, mRNA transcription; actives raise or lower the signal
Method in brief: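 Endogenous factor activity at a DR4 cis-element is read as reporter mRNA in transiently transfected HepG2 cells. Exposure lasts 24 h; transcripts are amplified, fluorescently labelled and sized by capillary electrophoresis, with DMSO as baseline.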

[13] = target: Aryl hydrocarbon receptor (Homo sapiens) (UniProt P35869); experiment: ATG_Ahr_CIS: Attagene CIS-FACTORIAL HepG2 Assay for human Aryl Hydrocarbon Receptor (Ahr) (AID 2282930); settings: HepG2 AhR cis-factorial reporter transcription; actives raise or lower the signal
Sequence of Aryl hydrocarbon receptor (Homo sapiens) (P35869 whole entry, looked up): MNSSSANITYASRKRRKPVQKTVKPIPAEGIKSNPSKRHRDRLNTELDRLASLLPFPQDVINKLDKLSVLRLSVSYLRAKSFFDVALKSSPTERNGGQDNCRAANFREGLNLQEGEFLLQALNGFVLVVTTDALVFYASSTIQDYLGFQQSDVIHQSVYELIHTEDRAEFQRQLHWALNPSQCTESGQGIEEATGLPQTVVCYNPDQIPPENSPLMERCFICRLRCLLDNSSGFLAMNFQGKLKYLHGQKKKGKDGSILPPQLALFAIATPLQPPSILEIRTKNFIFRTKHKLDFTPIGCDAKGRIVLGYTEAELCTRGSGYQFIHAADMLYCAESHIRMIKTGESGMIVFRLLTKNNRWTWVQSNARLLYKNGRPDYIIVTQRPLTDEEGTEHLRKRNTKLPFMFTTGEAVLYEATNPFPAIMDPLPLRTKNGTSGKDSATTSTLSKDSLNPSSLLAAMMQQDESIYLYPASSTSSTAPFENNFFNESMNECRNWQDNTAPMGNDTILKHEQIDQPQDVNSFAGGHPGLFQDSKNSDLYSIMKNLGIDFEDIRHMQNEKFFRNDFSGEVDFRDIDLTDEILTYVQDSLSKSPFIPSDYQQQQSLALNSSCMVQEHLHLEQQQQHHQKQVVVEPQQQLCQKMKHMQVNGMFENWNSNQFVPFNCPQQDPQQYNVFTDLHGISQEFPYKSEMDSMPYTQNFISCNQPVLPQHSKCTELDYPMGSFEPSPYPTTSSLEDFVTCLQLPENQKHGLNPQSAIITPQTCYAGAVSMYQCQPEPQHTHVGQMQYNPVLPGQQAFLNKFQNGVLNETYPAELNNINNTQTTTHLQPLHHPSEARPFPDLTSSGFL
Method in brief: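 Read-out: reporter mRNA quantified by RT-PCR with fluorescent primer extension and capillary electrophoresis. Human HepG2 liver cells carried transfected cis-promoter reporter units and were exposed to chemical for 24 h; gain or loss fitted relative to DMSO.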

[14] = ATG_AP_2_CIS: Attagene CIS-FACTORIAL HepG2 Assay for human Activator Protein 2 (AP-2) (AID 2282932); settings: HepG2 AP-2 cis-reporter, Attagene transcription factor profiling; actives raise or lower the signal
Method in brief: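 Read-out: fluorescent reporter mRNA via RT-PCR and capillary electrophoresis, 24 h post-dose in transiently transfected HepG2. Endogenous factors drive cis-promoter reporters; gain or loss of signal fitted bidirectionally against DMSO.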

[15] = ATG_BRE_CIS: Attagene CIS-FACTORIAL HepG2 Assay for human Bone Morphogenetic Protein (BMP) Response Element (BRE) (AID 2282933); settings: HepG2 BMP response element reporter, Attagene transcription factor profiling; actives raise or lower the signal
Method in brief: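 Fluorescence-labelled reporter cDNA fragments, separated by capillary electrophoresis, gave the signal for this component of a 52-readout multiplex. HepG2 cells were transfected, exposed to chemicals for 24 h, and compared with DMSO using bidirectional fitting.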

[16] = target: Retinoic acid receptor alpha (Homo sapiens) (UniProt P10276); experiment: ATG_DR5_RAR_CIS: Attagene CIS-FACTORIAL HepG2 Assay for human Retinoic Acid Receptor Alpha (RARE), DR5 submotif (AID 2282934); settings: HepG2 Attagene cis-factorial RARE DR5 reporter, mRNA; actives raise or lower the signal;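 on AC50: reporter responds to endogenous RAR alpha beta and gamma in HepG2 not RARA alone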
Sequence of Retinoic acid receptor alpha (Homo sapiens) (P10276 whole entry, looked up): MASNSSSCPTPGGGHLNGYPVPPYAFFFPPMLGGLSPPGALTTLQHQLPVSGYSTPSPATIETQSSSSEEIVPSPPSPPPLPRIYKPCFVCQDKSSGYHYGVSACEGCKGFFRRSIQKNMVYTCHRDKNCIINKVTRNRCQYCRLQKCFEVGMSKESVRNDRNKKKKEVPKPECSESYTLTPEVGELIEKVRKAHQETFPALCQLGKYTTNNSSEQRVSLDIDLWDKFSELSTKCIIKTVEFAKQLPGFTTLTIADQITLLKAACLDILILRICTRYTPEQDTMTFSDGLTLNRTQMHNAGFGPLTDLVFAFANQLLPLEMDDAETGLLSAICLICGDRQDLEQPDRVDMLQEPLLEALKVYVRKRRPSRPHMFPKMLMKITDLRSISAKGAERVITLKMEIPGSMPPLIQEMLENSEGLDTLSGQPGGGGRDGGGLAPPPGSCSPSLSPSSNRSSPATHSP
Method in brief: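 Read-out: DR5-driven reporter transcript measured by RT-PCR, 6-FAM primer extension, HpaI digest and capillary electrophoresis. Human HepG2 liver cells carry transiently transfected cis-element reporter constructs; dosing lasts 24 h. Gain or loss of signal fitted against DMSO baseline.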

[17] = target: Transcription factor E2F1 (Homo sapiens) (UniProt Q01094); experiment: ATG_E2F_CIS: Attagene CIS-FACTORIAL HepG2 Assay for human E2F Transcription Factor 1 (AID 2282935); settings: HepG2 Attagene cis-reporter, E2F reporter RNA transcripts; actives raise or lower the signal
Sequence of Transcription factor E2F1 (Homo sapiens) (Q01094 whole entry, looked up): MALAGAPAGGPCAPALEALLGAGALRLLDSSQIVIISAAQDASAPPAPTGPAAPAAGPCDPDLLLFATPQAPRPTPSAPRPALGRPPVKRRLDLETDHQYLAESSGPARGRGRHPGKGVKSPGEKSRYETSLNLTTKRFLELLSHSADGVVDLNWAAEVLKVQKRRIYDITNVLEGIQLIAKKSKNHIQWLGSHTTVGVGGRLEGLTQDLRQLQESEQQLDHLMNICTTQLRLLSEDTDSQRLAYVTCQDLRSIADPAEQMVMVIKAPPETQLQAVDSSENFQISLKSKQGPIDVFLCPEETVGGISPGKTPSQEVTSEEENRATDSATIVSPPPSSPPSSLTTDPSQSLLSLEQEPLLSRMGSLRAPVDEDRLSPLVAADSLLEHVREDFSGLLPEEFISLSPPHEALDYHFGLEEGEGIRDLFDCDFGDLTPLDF
Method in brief: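 Transient MRTU transfection of HepG2; 24 h compound exposure; RNA → oligo(dT) RT → PCR → FAM label → HpaI cut → CE fluorescence. Gain/loss of signal fit against DMSO.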

[18] = ATG_AP_1_CIS: Attagene CIS-FACTORIAL HepG2 Assay for human Activator Protein 1 (AP-1) (AID 2282931); settings: HepG2 Attagene cis-factorial AP-1 reporter mRNA; actives raise or lower the signal
Method in brief: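 Fluorescence of labelled PCR fragments separated by capillary electrophoresis gives reporter mRNA levels. HepG2 with transfected cis-regulated reporter units, 24 h exposure; DMSO serves as baseline for bidirectional curve fits.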

[19] = ATG_CRE_CIS: Attagene CIS-FACTORIAL HepG2 Assay for human cAMP Responsive Element (CRE) binding protein 3 (AID 2282926); settings: HepG2 CRE cis-reporter, Attagene multiplexed mRNA; actives raise or lower the signal
Method in brief: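 Liver-derived HepG2, transfected with a CRE-containing reporter panel, exposed 24 h; transcript levels sized and quantified by capillary electrophoresis of labelled amplicons; signal changes either way referenced to vehicle.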

Measured: AC50

Oc1c(Cl)c(Cl)c(Cl)c(Cl)c1Cl
inactive: [1] | [2] | [3] | [4] | [5] | [6] | [7] | [8] | [9] | [10] | [12] | [14] | [16] | [17]
active: [10] 13.7 µM | [11] 28.7 µM and 8.37 µM and 39.7 µM | [12] 31.6 µM and 34.8 µM | [13] 14 µM and 6.01 µM and 874 nM | [14] 26.1 µM | [15] 13.6 µM and 18.2 µM and 31.3 µM | [16] 14.1 µM

CCC(C)(CC)c1cc(NC(=O)c2c(OC)cccc2OC)on1
active: [10] 1.48 µM | [12] 32 µM | [13] 20.5 µM | [15] 9.92 µM | [16] 12.7 µM
not listed: [8] | [19]
inactive: all other assays above

C1CC2OC2CC1C1CO1 (stereo not drawn)
active: [13] 81.5 µM
not listed: [18] | [19]
inactive: all other assays above

CCCCCCCCCC[N+](C)(C)CCCCCCCCCC
active: [1] 5.55 µM | [2] 41.2 µM | [3] 3.61 µM | [4] 15.6 µM | [5] 6.27 µM | [8] 3.25 µM | [9] 3.13 µM | [11] 179 µM | [12] 6.09 µM | [18] 192 µM | [14] 100 µM
inactive: [6] | [7] | [19] | [10] | [13] | [15] | [16] | [17]

CN(C)c1nc(=O)n(C2CCCCC2)c(=O)n1C
not listed: [8] | [16] | [19]
inactive: all other assays above

OCC(O)CO
inactive: [19] | [10] | [11] | [12] | [13] | [14] | [15] | [16] | [17]
active: [13] 33.3 µM

Clc1ccc(C(c2ccccc2Cl)C(Cl)(Cl)Cl)cc1 (stereo not drawn)
active: [2] 56.3 µM | [3] 50.9 µM | [5] 82.8 µM | [7] 114 µM | [10] 131 µM | [11] 37.5 µM [middle of 4 runs] | [18] 40.4 µM [middle of 4 runs]
inactive: [1] | [4] | [6] | [8] | [9] | [10] | [13] | [14] | [15] | [16] | [17]

CCOCCOC(C)=O
not listed: [18]
inactive: all other assays above

c1cc2ccc3cccc4ccc(c1)c2c34
active: [1] 104 µM | [13] 68.7 µM | [16] 7.9 µM
not listed: [18] | [19]
inactive: all other assays above

ClC1=C(Cl)[C@]2(Cl)[C@@H]3[C@H]4C[C@H]([C@@H]5O[C@H]45)[C@@H]3[C@@]1(Cl)C2(Cl)Cl
active: [12] 5.08 µM | [16] 1.14 µM
not listed: [19]
inactive: all other assays above

O=C(O)C(F)(F)C(F)(F)C(F)(F)C(F)(F)C(F)(F)C(F)(F)C(F)(F)C(F)(F)F
active: [3] 111 µM | [8] 106 µM | [11] 62.9 µM and 267 µM | [12] 81.9 µM and 50 µM | [15] 248 µM | [17] 55.4 µM
inactive: [1] | [2] | [4] | [5] | [6] | [7] | [9] | [10] | [11] | [12] | [13] | [14] | [15] | [16] | [17]

Cc1cccc(C)c1N
not listed: [18] | [19]
inactive: all other assays above

CO/C=C(/C(=O)OC)c1ccccc1COc1cccc(C(F)(F)F)n1
active: [1] 20.5 µM | [3] 29.1 µM | [8] 26.9 µM | [9] 0.638 µM | [12] 7.46 µM | [15] 20.2 µM
not listed: [18] | [19]
inactive: all other assays above

CCC(C)(c1ccc(O)cc1)c1ccc(O)cc1
active: [5] 104 µM | [6] 34.3 µM | [11] 56.5 µM and 56.1 µM and 23.2 µM | [12] 47.5 µM [middle of 4 runs] | [13] 58.9 µM
inactive: [1] | [7] | [8] | [10] | [11] | [13] | [14] | [15] | [17]

O=C(N[C@H]1CN2CCC1CC2)c1cc2ccoc2cn1
not listed: [19]
inactive: all other assays above
